# Results: PubChem BioAssay (NCATS)
# Results filed as inconclusive are left out. A number with no mark means an inactive call. The source made the active and inactive calls. Calls follow the shape of the dose curve; as a rule, active = well fitted inhibition curve with a large enough effect; inconclusive = small, poorly fitted or top-dose-only effect; inactive = flat fitted curve, though single readings scatter.
# Target: Voltage-gated inwardly rectifying potassium channel KCNH2 (Homo sapiens) (UniProt Q12809)
# Assay: qHTS Assay for Small Molecule Inhibitors of the Human hERG Channel Activity (AID 588834);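 also: lower thallium flux fluorescence means stronger hERG block; nearly all actives have a fitted effect of over 50% in size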; as to activity change, negative = inhibition: top concentration of the series differs between compounds
# Details: U2OS BacMam hERG, FluxOR thallium flux fluorescence; series mostly up to 46.1 µM; activity change, negative = inhibition: at the top concentration
# How it was run: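 Concentration-response qHTS measuring drop in thallium-sensitive dye signal. U2OS cells carrying BacMam hERG; compound exposure ~10 min, then stimulation buffer and 2 min read at 1 sec intervals.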
# % is scaled to controls: 0 for no effect and ±100 for the full control effect; potency is read from the fitted curve at half-maximal effect.
# Sequence of Voltage-gated inwardly rectifying potassium channel KCNH2 (Homo sapiens) (Q12809 whole entry, looked up): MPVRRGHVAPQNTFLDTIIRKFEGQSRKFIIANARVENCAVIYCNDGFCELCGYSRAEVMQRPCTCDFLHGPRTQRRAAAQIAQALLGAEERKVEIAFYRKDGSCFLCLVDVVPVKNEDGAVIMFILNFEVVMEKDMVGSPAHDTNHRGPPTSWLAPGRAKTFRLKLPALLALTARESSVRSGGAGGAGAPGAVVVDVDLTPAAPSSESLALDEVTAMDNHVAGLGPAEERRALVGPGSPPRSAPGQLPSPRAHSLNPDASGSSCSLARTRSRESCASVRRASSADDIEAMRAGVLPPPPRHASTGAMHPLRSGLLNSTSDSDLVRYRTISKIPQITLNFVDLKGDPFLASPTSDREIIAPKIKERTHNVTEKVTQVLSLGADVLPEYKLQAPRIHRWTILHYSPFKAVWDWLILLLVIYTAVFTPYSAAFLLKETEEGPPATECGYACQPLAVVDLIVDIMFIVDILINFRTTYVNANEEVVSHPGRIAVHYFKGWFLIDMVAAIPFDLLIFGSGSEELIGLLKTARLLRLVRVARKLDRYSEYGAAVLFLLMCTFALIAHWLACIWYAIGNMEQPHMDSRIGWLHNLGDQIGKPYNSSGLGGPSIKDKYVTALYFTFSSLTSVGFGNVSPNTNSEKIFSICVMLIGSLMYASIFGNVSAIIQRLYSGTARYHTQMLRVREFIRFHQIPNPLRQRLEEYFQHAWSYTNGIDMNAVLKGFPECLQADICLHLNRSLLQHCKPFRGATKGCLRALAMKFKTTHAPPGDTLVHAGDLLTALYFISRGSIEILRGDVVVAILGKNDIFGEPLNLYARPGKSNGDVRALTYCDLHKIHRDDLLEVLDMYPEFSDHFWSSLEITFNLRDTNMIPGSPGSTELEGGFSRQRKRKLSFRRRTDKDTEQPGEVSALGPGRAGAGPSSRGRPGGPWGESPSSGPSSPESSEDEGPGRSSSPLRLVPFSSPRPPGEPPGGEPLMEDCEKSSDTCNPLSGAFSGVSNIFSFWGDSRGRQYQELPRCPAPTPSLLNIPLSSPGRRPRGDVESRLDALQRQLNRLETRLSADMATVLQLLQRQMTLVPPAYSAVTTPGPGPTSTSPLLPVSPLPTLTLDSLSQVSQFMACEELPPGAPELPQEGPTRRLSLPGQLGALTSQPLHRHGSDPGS
SMILES,"activity change, negative = inhibition",Potency
C=N[C@@H](C(=O)N[C@@H]1C(=O)N2[C@@H]1SC(C)(C)[C@@H]2C(=O)O)c1ccccc1,10.4%,–
C(=C\c1ccncc1)/c1ccccc1,-0.356%,–
C[C@H](CCCC(C)(C)O)[C@H]1CC[C@H]2[C@@H]3CC=C4C[C@@H](O)CC[C@]4(C)[C@H]3CC[C@]12C,9.9%,–
CC(C)CN(C[C@@H](OP(=O)(O)O)[C@H](Cc1ccccc1)NC(=O)O[C@H]1CCOC1)S(=O)(=O)c1ccc(N)cc1,22.9%,–
CC(C)N1CCN(c2ccc(OC[C@H]3CO[C@](Cn4cncn4)(c4ccc(Cl)cc4Cl)O3)cc2)CC1,–,8910 nM (active)
C[N@+]12CCCC[C@@H]1CCC(=C(c1cccs1)c1cccs1)C2,–,2240 nM (active)
CC1CCCC(C)N1NC(=O)c1ccc(Cl)c(S(N)(=O)=O)c1 (stereo not given),-3.38% [at 20.6 µM],–
CCC(C)[C@@H](N)C(=O)O (stereo not given in full),-12.1%,–
C[N+]1(C)[C@@H]2CC(OC(=O)C(O)(c3cccs3)c3cccs3)C[C@H]1[C@@H]1O[C@@H]12 (stereo not given in full),15.1%,–
CC(C)CCC[C@@H](C)[C@H]1CC(=O)C2=C3CC[C@H]4C[C@@H](O)CC[C@]4(C)[C@H]3CC[C@@]21C,-27.1%,–
CC(C)c1ncc([N+](=O)[O-])n1C,4.91%,–
C=C1CC[C@H](O)CC1=C/C=C1\CCC[C@]2(C)[C@@H]([C@H](C)/C=C/[C@H](C)C(C)C)CC[C@@H]12,-9.25%,–
COc1ccccc1N1CCN(CCCC(=O)c2ccc(F)cc2)CC1,–,1410 nM (active)
C=O,10.7%,–
CCCc1nc(C(C)(C)O)c(C(=O)OCc2oc(=O)oc2C)n1Cc1ccc(-c2ccccc2-c2nn[nH]n2)cc1,-2.99%,–
